Test results taken from ChEMBL document CHEMBL4513135, “CO-ADD screening of IQOG CSIS (Spain) compounds”.
Entries with a potency or affinity are not part of this list.

test system: Cryptococcus neoformans; conditions: Concentration 32 ug.mL-1; ASSAY_TEST Inhibition of Fungal Growth; detection method Resazurin; Absorption (OD600-OD570); plate type 384well; NBS; CORNING #3640

SMILES	Inhibition
COc1ccc2cc(C3C(C(C)=O)=C(C)Oc4nc5c(c(N)c43)CCCCC5)c(Cl)nc2c1 (centres undefined)	-8.4%
N#Cc1cccnc1N	-34.57%
CCOC(=O)/C(C#N)=C\c1ccc(C)cc1	-4.89%
O=C(Cc1cccc2ccccc12)N/N=C/c1c[nH]c2ccccc12	-4.19%
